Values joined by “and” are separate entries in the source; they are usually repeats but may differ in a detail not shown here. Equal values may be shown once. Results filed as inconclusive are left out. Active and inactive are the calls of the source. The call rests on the fitted dose curve; in most records, active means well fitted curve in the direction sought with a large enough effect; inconclusive means small, poorly fitted or top-dose-only effect, or another doubt; inactive means no such curve, though single readings can be large; an effect the other way counts as inactive or inconclusive.
How the values were obtained:
[1] = target: Cellular tumor antigen p53 (Homo sapiens) (UniProt P04637); test: Primary qHTS for small molecule compounds that upregulate eGFP-tagged delta133p53alpha (in N-terminal) cells. (AID 2060322); settings: NCI-H358 eGFP-delta133p53alpha fluorescence, 24 h; activation: stronger effect = higher value; further: nearly all actives have a fitted effect of over 75% in size; further: potency means the concentration at half of the fitted maximal effect;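 on activation: cells pre-induced with doxycycline then dosed without doxycycline; series mostly up to about 56 µM; 0% = DMSO vehicle and 100% = reference activator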
Sequence of Cellular tumor antigen p53 (Homo sapiens) (P04637 whole entry, looked up): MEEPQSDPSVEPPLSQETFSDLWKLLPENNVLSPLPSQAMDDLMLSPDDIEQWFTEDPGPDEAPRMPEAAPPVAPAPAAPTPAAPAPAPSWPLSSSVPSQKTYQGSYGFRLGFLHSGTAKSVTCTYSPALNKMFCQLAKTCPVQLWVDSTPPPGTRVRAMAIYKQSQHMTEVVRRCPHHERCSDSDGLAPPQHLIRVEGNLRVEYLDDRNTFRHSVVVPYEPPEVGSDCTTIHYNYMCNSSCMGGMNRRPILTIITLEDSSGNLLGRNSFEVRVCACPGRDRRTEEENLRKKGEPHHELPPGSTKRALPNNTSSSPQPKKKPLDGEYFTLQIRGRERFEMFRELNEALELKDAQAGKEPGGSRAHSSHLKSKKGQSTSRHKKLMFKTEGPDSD
In short: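 NCI-H358 cells pre-induced 24 h with 10 ng/ml doxycycline for eGFP-delta133p53alpha, plated dox-free and exposed 24 h at 37C to titrated compounds. Fixed, Hoechst-stained; gated GFP peak intensity by laser scanning cytometry, normalized to DMSO (0%) and 57.5 uM 5-azacytidine (100%).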

[2] = target: Aldehyde dehydrogenase, mitochondrial (Homo sapiens) (UniProt P05091); test: qHTS for Inhibitors of the Aldehyde Dehydrogenase Family (ALDH2) Primary screen (AID 2061308);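 further: plate controls were vehicle for no effect and reference inhibitor for full effect; nearly all actives have a fitted effect of over 55% in size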
[3] = target: Retinaldehyde dehydrogenase 3 (Homo sapiens) (UniProt P47895); test: qHTS for Inhibitors of the Aldehyde Dehydrogenase Family (ALDH1A3) Primary screen (AID 2061315);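 further: plate controls were DMSO vehicle for no effect and reference inhibitor for full effect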
[4] = BET inhibitor-based combinations targeting novel dependencies in MECOM-rearranged (r) AML: SET-2 cell line (AID 2202231); settings: SET-2 AML cells viability, CellTiter-Glo luminescence, 48 h; viability: stronger effect = lower value, concentration not given here; further: nearly all actives have a fitted effect of over 35% in size; further: potency means the concentration at half of the fitted maximal effect;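 on viability: plate controls were DMSO treated cells for no effect and wells without cells for full effect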
In short: (§1)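 Each compound was tested at eleven concentrations on cells seeded at 500/well. After two days' incubation, ATP-based luminescence reported viability; responses relative to DMSO and blank wells yielded AUC and cell-line-centred Z-AUC.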

[5] = BET inhibitor-based combinations targeting novel dependencies in MECOM-rearranged (r) AML: MV-4-11 cell line (AID 2202233);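 further: plate controls were DMSO for no effect and blank wells for full effect; nearly all actives have a fitted effect of over 45% in size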
In short: (§2)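 First, 500 cells per well were seeded; next, drugs were pinned as 11-point doses; then plates sat 48 hr in the incubator; finally CellTiter-Glo was added and luminescence read, with AUC and Z-AUC computed.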

[6] = BET inhibitor-based combinations targeting novel dependencies in MECOM-rearranged (r) AML: UCSD-AML1 cell line (AID 2202235); further: nearly all actives have a fitted effect of over 40% in size; further: potency means the concentration at half of the fitted maximal effect;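 on viability (% of control): series mostly up to about 46 µM; plate controls were DMSO vehicle wells for no effect and blank wells for full effect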
In short: as §2

[7] = BET inhibitor-based combinations targeting novel dependencies in MECOM-rearranged (r) AML: AML-194 cell line (AID 2202237; further: nearly all actives have a fitted effect of over 40% in size; further: potency means the concentration at half of the fitted maximal effect;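 on viability (% of control): plate controls were vehicle wells for no effect and wells without cells for full effect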)
In short: as §1

[8] = BET inhibitor-based combinations targeting novel dependencies in MECOM-rearranged (r) AML: HNT-34 cell line (AID 2202234); further: nearly all actives have a fitted effect of over 35% in size; further: potency means the concentration at half of the fitted maximal effect;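 on viability (% of control): plate controls were vehicle wells for no effect and cell-free wells for full effect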
In short: as §2

[9] = BET inhibitor-based combinations targeting novel dependencies in MECOM-rearranged (r) AML: AML-191 cell line (AID 2202236; further: nearly all actives have a fitted effect of over 35% in size; further: potency means the concentration at half of the fitted maximal effect;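 on viability (% of control): plate controls were vehicle wells for no effect and wells without cells for full effect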)
In short: as §1

O=C(Nc1ccc(S(=O)(=O)N2CCOCC2)cc1)c1cc(Cl)ccc1NS(=O)(=O)c1ccc(Cl)s1
inactive: activation [1] 0.837% | Potency [2] | Potency [3] | viability [4] 98.4% | Potency [5] | Potency [6] | Potency [7]

CS(=O)(=O)N(Cc1ccco1)CC(O)Cn1c2ccccc2c2ccccc21 (configuration not stated)
inactive: activation [1] -2.66% | Potency [2] | Potency [3] | viability [4] 98.8% | Potency [8] | Potency [6]

COCCNCc1ccc(-c2cc3nccc(Oc4ccc(NC(=O)C5(C(=O)Nc6ccc(F)cc6)CC5)cc4F)c3s2)nc1
inactive: Potency [2] | Potency [3]
active: Potency [1] 19 µM | Potency [4] 13.2 µM | Potency [8] 2.95 µM | Potency [6] 8.33 µM | Potency [9] 8.33 µM | Potency [7] 5.25 µM

CC(C)NC(=O)N1CC[C@H](N=C2Nc3cc(F)ccc3N(CC(F)F)c3ccc(Cl)cc32)C1
inactive: activation [1] 4.33% | Potency [2] | Potency [3] | viability [4] 109% | viability (% of control) [8] 99.5% [at 8.46 µM] | viability (% of control) [9] 98.9% [at 8.46 µM] | viability (% of control) [7] 93.8% [at 8.46 µM]

O=c1ccn([C@@H]2O[C@H](CO)[C@@H](O)[C@H]2O)c(=O)[nH]1
inactive: activation [1] 10.3% | Potency [2] | Potency [3] | viability [4] 115% | Potency [8] | Potency [6] | Potency [9] | Potency [7]

C[C@H](c1ccc(F)cc1CCCC(=O)O)N(c1cc(F)ccc1F)S(=O)(=O)c1ccc(Cl)cc1
inactive: activation [1] -2.61% and 2.68% | Potency [2] | Potency [3] | viability [4] 113% | Potency [6] | Potency [7]
